Experimental data reported in PubChem BioAssay (Tox21).
Results filed as inconclusive are left out. Values without a mark were called inactive. Active and inactive are the calls of the source. The call rests on the fitted dose curve.

Target: Thyrotropin receptor (Homo sapiens) (UniProt P16473)
Experiment: qHTS assay to identify small molecule agonists of the thyroid stimulating hormone receptor (TSHR) signaling pathway (AID 1224843); further: nearly all actives have a fitted effect of over 45% in size
Details: TSHR-HEK293 cells, cAMP HTRF, agonist mode, 30 min; series mostly up to 92.4 µM; activation: at the top concentration
In short: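 Cell line HEK293 with TSHR; density 800/well. Exposure 30 min RT. Readout HTRF cAMP (cAMP-d2/anti-cAMP-cryptate), 1 h RT before reading.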
On the % scale 0 is the no-effect control and ±100 the full control effect; potency means the concentration at half of the fitted maximal effect.

Thyrotropin receptor (Homo sapiens), sequence (P16473 whole entry, looked up): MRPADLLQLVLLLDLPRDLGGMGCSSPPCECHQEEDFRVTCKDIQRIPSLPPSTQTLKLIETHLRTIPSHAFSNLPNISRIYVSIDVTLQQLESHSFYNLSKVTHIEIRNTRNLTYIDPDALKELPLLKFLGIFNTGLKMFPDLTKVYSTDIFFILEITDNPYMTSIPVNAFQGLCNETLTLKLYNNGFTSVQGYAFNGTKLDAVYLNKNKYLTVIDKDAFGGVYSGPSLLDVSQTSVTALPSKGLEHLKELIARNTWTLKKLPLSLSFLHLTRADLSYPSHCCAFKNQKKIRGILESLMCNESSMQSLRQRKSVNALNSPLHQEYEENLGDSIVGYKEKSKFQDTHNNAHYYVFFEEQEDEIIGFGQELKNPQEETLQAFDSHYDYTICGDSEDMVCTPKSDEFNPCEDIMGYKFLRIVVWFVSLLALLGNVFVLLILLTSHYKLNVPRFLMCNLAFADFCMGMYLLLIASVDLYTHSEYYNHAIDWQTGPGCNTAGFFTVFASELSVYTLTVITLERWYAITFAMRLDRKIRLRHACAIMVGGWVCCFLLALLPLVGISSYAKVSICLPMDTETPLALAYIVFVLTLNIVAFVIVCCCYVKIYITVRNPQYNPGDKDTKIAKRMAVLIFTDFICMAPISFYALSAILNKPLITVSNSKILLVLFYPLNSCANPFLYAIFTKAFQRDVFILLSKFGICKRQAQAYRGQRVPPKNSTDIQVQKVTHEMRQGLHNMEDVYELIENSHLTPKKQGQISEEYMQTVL

Structure (SMILES) | activation | Potency
O=C(Nc1cccc(C(F)(F)F)c1)c1cc(Br)cc(Br)c1O | 25.3% | –
Cc1[nH]cnc1C[C@H]1CCc2c(C)c3ccccc3n2C1=O | 0.71% | –
COc1cc(-c2nc(NC(=O)c3cc4cc(C)cc(C)c4n3CC(=O)O)sc2CCC2CCCCC2)c(OC)cc1Cl | 7.47% | –
Cc1cc(=O)oc2cc(N(C)C)ccc12 | 6.1% | –
CCCCc1oc2ccc(NS(C)(=O)=O)cc2c1C(=O)c1ccc(OCCCN(CCCC)CCCC)cc1 | -7.1% [at 42.5 µM] | –
Clc1ccccc1C(c1ccccc1)(c1ccccc1)n1ccnc1 | 11.7% [at 42.5 µM] | –
CC(C)(C)CC(C)(C)c1ccc(O)c(Cc2ccc(Cl)cc2Cl)c1 | 1.89% [at 42.5 µM] | –
OCCN1CCN(CC/C=C2/c3ccccc3Sc3ccc(C(F)(F)F)cc32)CC1 | 3.57% [at 42.5 µM] | –
CC[C@@]1(O)C(=O)OCc2c1cc1n(c2=O)Cc2cc3c(CN(C)C)c(O)ccc3nc2-1 | 6.68% [at 42.5 µM] | –
NC(=NCCCCCCN=C(N)/N=C(\N)Nc1ccc(Cl)cc1)/N=C(\N)Nc1ccc(Cl)cc1 | – | inactive
Nc1ccccc1O | -0.229% | –
CC(C)(C)C1CCC(CC2=C(O)c3ccccc3C(=O)C2=O)CC1 (stereo unspecified) | -1.39% [at 42.5 µM] | –
C[C@@H](NCCCc1cccc(C(F)(F)F)c1)c1cccc2ccccc12 | 7.7% [at 42.5 µM] | –
Cc1onc(-c2ccccc2Cl)c1C(=O)N[C@@H]1C(=O)N2[C@@H]1SC(C)(C)[C@@H]2C(=O)O | -7.1% [at 42.5 µM] | –
CCCCCCCCCCCCc1ccc(O)cc1 | – | 27.3 µM (active)
O=C(Oc1cccc2cccnc12)c1ccccc1 | -4.46% [at 42.5 µM] | –
